# Data published in paper PMC8384837, “Expanding the binding specificity for RNA recognition by a PUF domain”.
# Positions count from the first letter of the chain named.
# What was measured:
# Experiment in all cases: yeast three-hybrid, YBZ-1, SC-Leu-His + 0.5 mM 3-AT, 4 days
# Conditions in all cases: tags: N-Gal4 AD-HA kept; label: inside an RPR1-promoter hybrid RNA with tandem MS2 sites; ssRNA
# PUM1 PUF domain R6-VWI = target: T1, PUM1 PUF domain R6-VWI (Homo sapiens, UniProt Q14671 828-1176, N1043V;Y1044W;Q1047I)
# T1 sequence: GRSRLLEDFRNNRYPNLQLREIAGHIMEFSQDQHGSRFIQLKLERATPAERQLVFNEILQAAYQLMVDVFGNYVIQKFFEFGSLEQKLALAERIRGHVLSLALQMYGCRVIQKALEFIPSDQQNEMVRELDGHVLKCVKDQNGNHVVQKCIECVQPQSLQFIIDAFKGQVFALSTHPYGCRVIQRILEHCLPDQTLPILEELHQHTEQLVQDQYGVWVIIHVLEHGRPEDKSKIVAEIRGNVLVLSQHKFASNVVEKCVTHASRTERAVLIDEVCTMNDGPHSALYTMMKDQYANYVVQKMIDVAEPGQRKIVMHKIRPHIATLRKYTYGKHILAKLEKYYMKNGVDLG
# Procedure, shortened: (§1)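 Matching RNA elements and Pumilio-1 PUF domain libraries, randomized at the three base-contacting residues of every repeat, were co-expressed from a centromeric plasmid in strain YBZ-1 (LexA–MS2 coat fusion, HIS3 reporter). The repeat regions were PCR-amplified and Illumina-sequenced from cells grown four days on SC-Leu (input) or SC-Leu-His + 0.5 mM 3-AT (selection). The interaction score is the log change in variant frequency from input to selection. It is computed in log2, with a pseudocount of 1 for absent variants.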
# PUM1 PUF domain R4-WGG = PUM1 PUF domain R4-WGG (Homo sapiens, UniProt Q14671 828-1176, N971W;H972G;Q975G)
# PUM1 PUF domain R4-WGG, sequence (Q14671 828-1176 N971W/H972G/Q975G): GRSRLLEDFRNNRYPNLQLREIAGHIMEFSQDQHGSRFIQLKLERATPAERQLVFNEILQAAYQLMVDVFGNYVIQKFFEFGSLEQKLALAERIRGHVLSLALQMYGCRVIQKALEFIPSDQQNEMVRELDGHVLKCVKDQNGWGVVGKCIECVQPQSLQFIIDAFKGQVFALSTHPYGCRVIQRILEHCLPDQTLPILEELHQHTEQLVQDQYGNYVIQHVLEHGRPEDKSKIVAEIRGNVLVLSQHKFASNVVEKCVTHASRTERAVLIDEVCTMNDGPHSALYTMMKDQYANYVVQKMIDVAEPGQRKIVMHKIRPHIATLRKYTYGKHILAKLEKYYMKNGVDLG
# Procedure, shortened: as §1
# PUM1 PUF domain R8-RKV = PUM1 PUF domain R8-RKV (Homo sapiens, UniProt Q14671 828-1176, N1122R;Y1123K;Q1126V)
# Procedure, shortened: as §1
# PUM1 PUF domain R8-LYL = PUM1 PUF domain R8-LYL (Homo sapiens, UniProt Q14671 828-1176, N1122L;Q1126L)
# Procedure, shortened: as §1
# PUM1 PUF domain R5-RRF = PUM1 PUF domain R5-RRF (Homo sapiens, UniProt Q14671 828-1176, C1007R;Q1011F)
# Procedure, shortened: as §1
# PUM1 PUF domain R5-KYA = PUM1 PUF domain R5-KYA (Homo sapiens, UniProt Q14671 828-1176, C1007K;R1008Y;Q1011A)
# Procedure, shortened: as §1
# PUM1 PUF domain R1-SRD = PUM1 PUF domain R1-SRD (Homo sapiens, UniProt Q14671 828-1176, Q867D)
# Procedure, shortened: as §1
# PUM1 PUF domain R1-GCK = PUM1 PUF domain R1-GCK (Homo sapiens, UniProt Q14671 828-1176, S863G;R864C;Q867K)
# Procedure, shortened: as §1
# PUM1 PUF domain R5-RFW = PUM1 PUF domain R5-RFW (Homo sapiens, UniProt Q14671 828-1176, C1007R;R1008F;Q1011W)
# Procedure, shortened: as §1
# PUM1 PUF domain R6-RYK = target: T2, PUM1 PUF domain R6-RYK (Homo sapiens, UniProt Q14671 828-1176, N1043R;Q1047K)
# T2 sequence: T1 sequence with V216R, W217Y, I220K
# Procedure, shortened: as §1
sequence,measurement,setting,value
GGCUAGAACUAGUGGAUCCCCCGGCGCCCGGCGGCUCGAGCCCGGGUAAGUGAAAAUAGUCUGCAUGCCGCCGGGCGCCAUGCCUGCAGGUCGACUCUAGAAAACAUG,binding signal,PUM1 PUF domain R6-VWI,5.74 log2 enrichment (interaction score)
GGCUAGAACUAGUGGAUCCCCCGGCGCCCGGCGGCUCGAGCCCGGGUAAGUGUACAUAGUCUGCAUGCCGCCGGGCGCCAUGCCUGCAGGUCGACUCUAGAAAACAUG,binding signal,PUM1 PUF domain R4-WGG,3.3 log2 enrichment (interaction score)
GGCUAGAACUAGUGGAUCCCCCGGCGCCCGGCGGCUCGAGCCCGGGUAAGCGUAAAUAGUCUGCAUGCCGCCGGGCGCCAUGCCUGCAGGUCGACUCUAGAAAACAUG,binding signal,PUM1 PUF domain R8-RKV,2.31 log2 enrichment (interaction score)
same,binding signal,PUM1 PUF domain R8-LYL,2.29 log2 enrichment (interaction score)
GGCUAGAACUAGUGGAUCCCCCGGCGCCCGGCGGCUCGAGCCCGGGUAAGUGUUAAUAGUCUGCAUGCCGCCGGGCGCCAUGCCUGCAGGUCGACUCUAGAAAACAUG,binding signal,PUM1 PUF domain R5-RRF,3.3 log2 enrichment (interaction score)
same,binding signal,PUM1 PUF domain R5-KYA,4.12 log2 enrichment (interaction score)
GGCUAGAACUAGUGGAUCCCCCGGCGCCCGGCGGCUCGAGCCCGGGUAAGUGUAAAUGGUCUGCAUGCCGCCGGGCGCCAUGCCUGCAGGUCGACUCUAGAAAACAUG,binding signal,PUM1 PUF domain R1-SRD,3.35 log2 enrichment (interaction score)
GGCUAGAACUAGUGGAUCCCCCGGCGCCCGGCGGCUCGAGCCCGGGUAAGUGUAUAUAGUCUGCAUGCCGCCGGGCGCCAUGCCUGCAGGUCGACUCUAGAAAACAUG,binding signal,PUM1 PUF domain R4-WGG,3.71 log2 enrichment (interaction score)
GGCUAGAACUAGUGGAUCCCCCGGCGCCCGGCGGCUCGAGCCCGGGUAAGUGUAAAUUGUCUGCAUGCCGCCGGGCGCCAUGCCUGCAGGUCGACUCUAGAAAACAUG,binding signal,PUM1 PUF domain R1-GCK,1.58 log2 enrichment (interaction score)
GGCUAGAACUAGUGGAUCCCCCGGCGCCCGGCGGCUCGAGCCCGGGUAAGUGUAAAUCGUCUGCAUGCCGCCGGGCGCCAUGCCUGCAGGUCGACUCUAGAAAACAUG,binding signal,PUM1 PUF domain R1-GCK,2.79 log2 enrichment (interaction score)
GGCUAGAACUAGUGGAUCCCCCGGCGCCCGGCGGCUCGAGCCCGGGUAAGUGUAAAUAGUCUGCAUGCCGCCGGGCGCCAUGCCUGCAGGUCGACUCUAGAAAACAUG,binding signal,PUM1 PUF domain R8-LYL,0.84 log2 enrichment (interaction score)
same,binding signal,PUM1 PUF domain R4-WGG,2.44 log2 enrichment (interaction score)
same,binding signal,PUM1 PUF domain R5-RFW,1.35 log2 enrichment (interaction score)
same,binding signal,PUM1 PUF domain R6-RYK,3.06 log2 enrichment (interaction score)
same,binding signal,PUM1 PUF domain R5-KYA,3.48 log2 enrichment (interaction score)
GGCUAGAACUAGUGGAUCCCCCGGCGCCCGGCGGCUCGAGCCCGGGUAAGUGUCAAUAGUCUGCAUGCCGCCGGGCGCCAUGCCUGCAGGUCGACUCUAGAAAACAUG,binding signal,PUM1 PUF domain R5-RRF,3.03 log2 enrichment (interaction score)
same,binding signal,PUM1 PUF domain R5-RFW,3.42 log2 enrichment (interaction score)
same,binding signal,PUM1 PUF domain R5-KYA,3.04 log2 enrichment (interaction score)
GGCUAGAACUAGUGGAUCCCCCGGCGCCCGGCGGCUCGAGCCCGGGUAAGUGUGAAUAGUCUGCAUGCCGCCGGGCGCCAUGCCUGCAGGUCGACUCUAGAAAACAUG,binding signal,PUM1 PUF domain R5-RFW,2.92 log2 enrichment (interaction score)
same,binding signal,PUM1 PUF domain R5-KYA,0.9 log2 enrichment (interaction score)
GGCUAGAACUAGUGGAUCCCCCGGCGCCCGGCGGCUCGAGCCCGGGUAAGUGUAGAUAGUCUGCAUGCCGCCGGGCGCCAUGCCUGCAGGUCGACUCUAGAAAACAUG,binding signal,PUM1 PUF domain R4-WGG,1.6 log2 enrichment (interaction score)
